Among all 69,000 compounds or so, about 950 (1.4%) showed an effect of 50% or more. What follows is part of a selection rich in strong results, with near analogues and random picks from the rest.
The compounds below were run on Mycobacterium tuberculosis (assay: Cornell M. t heat shock assay; also: in the data most compounds retested in dose-response had high values).
Type: functional, organism-based
Parameters: dose or concentration left out as unconfirmed
In the case of `Cc1nc(CN2CCCC2Cn2cncn2)nc2ccccc12` (stereo unspecified), the “Percent Effect” value is reported as 19.17%. For `Cc1ccc(OCc2occc2C(=O)N2C[C@@H]3[C@@H](CN(C)C)[C@@H]3C2)cc1`, the “Percent Effect” value was -7.572%. In the case of `COc1ccc(CNCc2ccnc(N3CCCC3)c2)c(OC)c1.Cl`, the “Percent Effect” value is reported as 15.53%. With `CC(C)C[C@H](N)c1nnc(SCC(=O)Nc2ccc(Br)cc2)o1.Cl` the “Percent Effect” value was 9.958%. With `CC(=O)NC1CCN(c2cnc(C3CCNCC3)cn2)CC1.Cl` the “Percent Effect” value was -24.22%. With `O=C(CN1CCCC1c1nc2cc(F)ccc2[nH]1)NCc1ccccn1` (stereo unspecified) the “Percent Effect” value was -20.62%. For `CC(C)C(=O)Nc1cc(C(=O)NC2CC(C)(C)NC(C)(C)C2)nn1C`, the “Percent Effect” value was -49.16%. `CCn1cc(CNc2ccc(N(C)CCOC)cn2)cn1` was tested, and the “Percent Effect” value was 57.45%. With `O=C(NCCc1ccco1)Nc1cc(C(F)(F)F)c[nH]c1=O` the “Percent Effect” value was 9.339%. For `CO[C@H]1COCCN(Cc2c[nH]c3ccccc23)C1`, the “Percent Effect” value was 82.59%. In the case of `CCC(C)N1CCc2nc(N3CCCC3)nc(NC(C)C)c2C1` (stereo unspecified), the “Percent Effect” value is reported as -2.093%. In the case of `COCc1cccc(S(=O)(=O)Nc2ncc(C)s2)c1`, the “Percent Effect” value is reported as 15.26%. `CC(C)NC(=O)c1nc2c(s1)CCCN2Cc1ccccc1` was tested, and the “Percent Effect” value was 16.22%. With `O=C(O)C(F)(F)F.O=C(O)C(F)(F)F.O=C(O)C(F)(F)F.c1cc(CN2C[C@@H]3OCCN(CC4CCCO4)[C@@H]3C2)ccn1` (stereo partly specified) the “Percent Effect” value was -18.75%. For `COc1ccnc(CN2CCCC(CCc3ccc(F)cc3)C2)c1OC` (stereo unspecified), the “Percent Effect” value was 80.3%. For `Cc1nc(NC(=O)CCc2c(C)nc3cc(O)nn3c2C)sc1C`, the “Percent Effect” value was 27.32%. With `Cl.O=C(N1CCCC1)C1(Cc2ccc(-c3cccs3)cc2)CCNC1` (stereo unspecified) the “Percent Effect” value was -20.63%. In the case of `CCC(=O)N1CCN(C(=O)CCn2cccn2)CC1`, the “Percent Effect” value is reported as 10.75%. In the case of `CC(=O)N1Cc2ccnn2CC(C(=O)NCc2cccnc2)C1.O=C(O)C(F)(F)F` (stereo unspecified), the “Percent Effect” value is reported as 37.04%. `CCS(=O)(=O)N1C[C@@H](OCc2ccccn2)[C@@H]2OCCC[C@@H]21.O=C(O)C(F)(F)F` was tested, and the “Percent Effect” value was -14.72%. With `Cc1occc1C(=O)NCC(=O)NCCOc1cccc(Cl)c1` the “Percent Effect” value was 34.75%. For `CN[C@H]1CC[C@]2(CC1)CNC(=O)c1cc(C)ccc1O2`, the “Percent Effect” value was -8.947%. With `CCc1ccc(CN2CC[C@H]3[C@H]2CC(=O)N3Cc2cccc(C)n2)o1.O=C(O)C(F)(F)F.O=C(O)C(F)(F)F` the “Percent Effect” value was -1.259%. In the case of `COc1cccnc1-c1ccc(F)c2c1OC(CN)C2` (stereo unspecified), the “Percent Effect” value is reported as -14.02%. For `O=C(O)C(F)(F)F.O=C(O)C(F)(F)F.O=C1[C@H]2CN(Cc3ccccc3)C[C@H]2CN1CCN1CCCC1`, the “Percent Effect” value was 1.586%. In the case of `Cc1nc(CN2CCCC(N(C)c3cnc4ccccc4n3)C2)no1` (stereo unspecified), the “Percent Effect” value is reported as 68.17%. In the case of `Cc1cc(C)n(-c2nc(NCCCO)c3c4c(sc3n2)CCCC4)n1`, the “Percent Effect” value is reported as 101.1%. For `CCCS(=O)(=O)N1CCC2(CC1)CN(CC1CCOC1)c1ccccc12.O=C(O)C(F)(F)F` (stereo unspecified), the “Percent Effect” value was 28.34%. In the case of `O=C(CN1CCCC(c2ccn[nH]2)C1)N1CCCc2ccccc21` (stereo unspecified), the “Percent Effect” value is reported as -24.99%. With `O=c1[nH]c(-c2ccncc2)nc2c1CCN(S(=O)(=O)N1CCCC1)C2` the “Percent Effect” value was -2.171%. `CS(=O)(=O)NC[C@]12COC[C@H]1CN(Cc1ccc3c(c1)OCO3)C2.O=C(O)C(F)(F)F` was tested, and the “Percent Effect” value was 3.977%. `c1ccc(Cn2ccnc2CN2CCCC2c2noc(C3CC3)n2)cc1` (stereo unspecified) was tested, and the “Percent Effect” value was 104.2%. `O=C(NC[C@]12COC[C@H]1CN(Cc1cccnc1)C2)C1CCC1.O=C(O)C(F)(F)F.O=C(O)C(F)(F)F` was tested, and the “Percent Effect” value was 24.22%. `CC(=O)N1CCN(C(=O)Cc2cnc(-c3c(Cl)cccc3Cl)s2)CC1` was tested, and the “Percent Effect” value was 3.544%. In the case of `Cc1cnc(CNc2c(F)cccc2-n2cccn2)o1`, the “Percent Effect” value is reported as 105%. For `O=C(N1CCCC1)N1CCOCC2(CCN(Cc3cccs3)C2)C1.O=C(O)C(F)(F)F` (stereo unspecified), the “Percent Effect” value was -28.46%. In the case of `COc1ccccc1CNC(=O)C1=NN(c2ccc(C)cc2)C(=O)CN1`, the “Percent Effect” value is reported as 73.51%. In the case of `Cc1ccc(C(=O)N2C[C@@H]3OCCN(CCN4CCCC4)[C@@H]3C2)cn1.O=C(O)C(F)(F)F`, the “Percent Effect” value is reported as 8.47%. With `Cl.Cl.O=C(NCc1cncc2c1CCN(C1CCOCC1)C2)c1ccco1` the “Percent Effect” value was 7.016%. In the case of `Cc1noc(C)c1CN1C(=O)[C@H]2CC[C@@H]1CN(C(=O)c1cscn1)C2`, the “Percent Effect” value is reported as 9.12%. With `Cc1cccc(CN2CCCC2c2cccc(CCC(=O)O)n2)c1` (stereo unspecified) the “Percent Effect” value was -20.44%. `CN(Cc1c(F)cccc1Cl)C(=O)Cn1cnc(C#N)n1` was tested, and the “Percent Effect” value was -1.386%. In the case of `CC(C)C(=O)N1CCC[C@]2(C(=O)N(C)C)CN(c3ccccn3)C[C@@H]2C1.O=C(O)C(F)(F)F`, the “Percent Effect” value is reported as -34.76%. In the case of `Cn1nccc1C(=O)N1CCC2(CC1)COC(COc1ccccn1)C2.O=C(O)C(F)(F)F` (stereo unspecified), the “Percent Effect” value is reported as -4.012%. For `C[C@@H](N)C(=O)N1CC2(CCNCC2)c2cc(Cl)ccc21.Cl.Cl`, the “Percent Effect” value was -22.5%. With `CCC1=N[C@@]2(CC[C@@H]3CN(Cc4ccc(F)cc4)C[C@@H]32)C(=O)N1C.O=C(O)C(F)(F)F` the “Percent Effect” value was 6.299%. With `CNCc1cc(F)ccc1Oc1ccc(Cl)cc1` the “Percent Effect” value was -7.892%. For `O=C(O)C(F)(F)F.O=C(O)C(F)(F)F.c1cncc(-c2nnn3c2COCC(CNCC2CCOCC2)C3)c1` (stereo unspecified), the “Percent Effect” value was -15.79%. `Cc1ccc2c(c1)C(NCc1ncnn1C)CC2` (stereo unspecified) was tested, and the “Percent Effect” value was -20.52%. With `Cc1ccc(CN(CCCN2CCOCC2)Cc2cncn2C)o1.O=C(O)CC(O)(CC(=O)O)C(=O)O` the “Percent Effect” value was 7.314%. With `CCn1nc(CC(C)C)cc1C(=O)NCCn1cccc1` the “Percent Effect” value was 49.17%. For `O=C(CNc1cccc(S(=O)(=O)C(F)F)c1)NCc1ccco1`, the “Percent Effect” value was 18.67%. With `CN(C)[C@@H]1CN(Cc2cnn(C)c2)[C@@H]2COC[C@H]12.O=C(O)C(F)(F)F.O=C(O)C(F)(F)F.O=C(O)C(F)(F)F` the “Percent Effect” value was -14.51%. For `CCN1CC2(CCOCC2)c2cc(NS(=O)(=O)CC)ccc21.O=C(O)C(F)(F)F`, the “Percent Effect” value was 51.54%. In the case of `CC(C)(C)C(=O)N1CC(=O)N(Cc2ccco2)CC(O)C1` (stereo unspecified), the “Percent Effect” value is reported as 52.39%. For `Cc1noc(C(C)NC(=O)[C@@H](C)NC(=O)OC(C)(C)C)n1` (stereo partly specified), the “Percent Effect” value was 4.198%. With `Cl.NCC(=O)N1CCC(c2ccnc(Nc3cc(C(F)(F)F)ccn3)n2)C1` (stereo unspecified) the “Percent Effect” value was -2.931%. `c1ccc(C2CCCN(c3cncc(-n4cccn4)n3)CC2)cc1` (stereo unspecified) was tested, and the “Percent Effect” value was 6.437%. `Cc1cccc(CN2C[C@@H]3OCCN(CC(=O)N(C)C)[C@@H]3C2)c1.O=C(O)C(F)(F)F` was tested, and the “Percent Effect” value was 42.49%. `CCc1cc(NCCc2cccnc2)n2nc(C)c(C)c2n1` was tested, and the “Percent Effect” value was 66.22%. `O=C(NC[C@H]1CC[C@H](c2ccnc3ncnn32)CC1)C1CC1` was tested, and the “Percent Effect” value was 14.38%. In the case of `O=C(CSCC1CC1)N1CCCC(c2nccn2Cc2ccccn2)C1` (stereo unspecified), the “Percent Effect” value is reported as -24.76%. `Cn1ccnc1CN1CCc2onc(COCC3CC3)c2C1.O=C(O)C(F)(F)F` was tested, and the “Percent Effect” value was 34.07%. In the case of `CSCCC1c2nc[nH]c2CCN1Cc1ccccc1C#N` (stereo unspecified), the “Percent Effect” value is reported as 12.31%. In the case of `Cc1cccc(-c2ccc(C(=O)N3CCN(C(C)C)CC3)c(=O)[nH]2)c1`, the “Percent Effect” value is reported as 7.848%. In the case of `Fc1ccc(CN2CCC3(CC2)CCN(c2ncccn2)CC3)cc1.O=C(O)C(F)(F)F.O=C(O)C(F)(F)F`, the “Percent Effect” value is reported as -1.526%. In the case of `Cc1nnc(NCc2ccccc2F)c(C#N)c1C`, the “Percent Effect” value is reported as 88.29%. For `CC(C)NC(=O)CC1COC2(CCN(Cc3ccccc3)CC2)C1.O=C(O)C(F)(F)F` (stereo unspecified), the “Percent Effect” value was -5.683%. In the case of `CN1CCN(C(=O)c2cnsn2)c2cc(F)ccc21`, the “Percent Effect” value is reported as 57.04%. `CC1c2ncc(CNC(=O)C3CC3)n2CCN1Cc1cccnc1.O=C(O)C(F)(F)F.O=C(O)C(F)(F)F` (stereo unspecified) was tested, and the “Percent Effect” value was -10.62%. For `CCN(CC)C(=O)CCCNC(=O)c1csc(NC2CC2)n1`, the “Percent Effect” value was -1.337%. With `COc1cccc(Nc2nc(-c3ccncc3)nc3c2CNCC3)c1.Cl` the “Percent Effect” value was 9.794%. In the case of `CS(=O)(=O)NC[C@@H]1OC[C@H]2CN(Cc3ccccc3)CC[C@H]21.O=C(O)C(F)(F)F`, the “Percent Effect” value is reported as 25.84%. With `O=C(CC1CC2(CCN(CC3CC3)CC2)c2ccccc21)NC1CCC1.O=C(O)C(F)(F)F` (stereo unspecified) the “Percent Effect” value was -33.11%. `CC(C)Nc1nc(N2CCCC2)nc2c1CN(S(C)(=O)=O)CC2` was tested, and the “Percent Effect” value was 11%. In the case of `c1ccc(CO[C@H]2C[C@@H]3CN(Cc4cccnc4)C[C@@H]3C2)cc1`, the “Percent Effect” value is reported as -10.82%. `O=C(NC1CC1)c1cn(C2CCN(c3cc(C4CC4)ncn3)CC2)nn1` was tested, and the “Percent Effect” value was 61.79%. For `CNC(C)Cc1ccccc1Sc1ccc(O)cc1.Cl` (stereo unspecified), the “Percent Effect” value was 5.856%. For `Cc1cc(-c2cnn(CCNC(=O)C3CC3)c2C2CC2)on1`, the “Percent Effect” value was -1.703%. For `Cc1ccc(CN2CCC3(CC2)CN(c2cnn(C)c2)C(=O)CO3)o1.O=C(O)C(F)(F)F`, the “Percent Effect” value was -7.35%. In the case of `Cc1ccc(C(C)NC(=O)CSCC(N)=O)cc1` (stereo unspecified), the “Percent Effect” value is reported as 15.53%. With `Cc1noc(C2CCN(C(=O)CCc3nccs3)CC2)n1` the “Percent Effect” value was 51.73%. With `CCC(CO)N(Cc1ccccn1)C(=O)c1ccc(=O)[nH]c1` (stereo unspecified) the “Percent Effect” value was 1.592%. For `CN1CC(=O)N(c2ccccc2)CC12CCN(C(=O)c1cccs1)C2.O=C(O)C(F)(F)F` (stereo unspecified), the “Percent Effect” value was -3.603%. With `Cl.Cl.c1ccc(OC[C@@H]2CCC[C@@]23CNCCO3)nc1` the “Percent Effect” value was -6.285%. With `COc1cc(C)c(-c2ccc(F)c3c2OC(CN)C3)cc1C` (stereo unspecified) the “Percent Effect” value was 51.67%.

— ChEMBL document CHEMBL3988442, “University of Dundee, Small-Polar-MMV Screening Library” (2021)
